Experimental data published in the supplement of paper PMC11732987, “Enantioselective OTUD7B fragment discovery through chemoproteomics screening and high-throughput optimisation” (Communications Chemistry, 2025).

Key:
Assay in all cases: log2 ratio of Biotin-Ahx-Ub-VS probe labelling (fragment/DMSO); higher = less target engagement (more negative = stronger competition), active = hit call of the paper (q ≤ 0.05, log2 ratio ≤ -1)
Settings in all cases: compound concentration: 200 uM; treatment time: 3 h
USP19 = target: T1, USP19 (UniProt O94966)
T1 sequence (whole entry): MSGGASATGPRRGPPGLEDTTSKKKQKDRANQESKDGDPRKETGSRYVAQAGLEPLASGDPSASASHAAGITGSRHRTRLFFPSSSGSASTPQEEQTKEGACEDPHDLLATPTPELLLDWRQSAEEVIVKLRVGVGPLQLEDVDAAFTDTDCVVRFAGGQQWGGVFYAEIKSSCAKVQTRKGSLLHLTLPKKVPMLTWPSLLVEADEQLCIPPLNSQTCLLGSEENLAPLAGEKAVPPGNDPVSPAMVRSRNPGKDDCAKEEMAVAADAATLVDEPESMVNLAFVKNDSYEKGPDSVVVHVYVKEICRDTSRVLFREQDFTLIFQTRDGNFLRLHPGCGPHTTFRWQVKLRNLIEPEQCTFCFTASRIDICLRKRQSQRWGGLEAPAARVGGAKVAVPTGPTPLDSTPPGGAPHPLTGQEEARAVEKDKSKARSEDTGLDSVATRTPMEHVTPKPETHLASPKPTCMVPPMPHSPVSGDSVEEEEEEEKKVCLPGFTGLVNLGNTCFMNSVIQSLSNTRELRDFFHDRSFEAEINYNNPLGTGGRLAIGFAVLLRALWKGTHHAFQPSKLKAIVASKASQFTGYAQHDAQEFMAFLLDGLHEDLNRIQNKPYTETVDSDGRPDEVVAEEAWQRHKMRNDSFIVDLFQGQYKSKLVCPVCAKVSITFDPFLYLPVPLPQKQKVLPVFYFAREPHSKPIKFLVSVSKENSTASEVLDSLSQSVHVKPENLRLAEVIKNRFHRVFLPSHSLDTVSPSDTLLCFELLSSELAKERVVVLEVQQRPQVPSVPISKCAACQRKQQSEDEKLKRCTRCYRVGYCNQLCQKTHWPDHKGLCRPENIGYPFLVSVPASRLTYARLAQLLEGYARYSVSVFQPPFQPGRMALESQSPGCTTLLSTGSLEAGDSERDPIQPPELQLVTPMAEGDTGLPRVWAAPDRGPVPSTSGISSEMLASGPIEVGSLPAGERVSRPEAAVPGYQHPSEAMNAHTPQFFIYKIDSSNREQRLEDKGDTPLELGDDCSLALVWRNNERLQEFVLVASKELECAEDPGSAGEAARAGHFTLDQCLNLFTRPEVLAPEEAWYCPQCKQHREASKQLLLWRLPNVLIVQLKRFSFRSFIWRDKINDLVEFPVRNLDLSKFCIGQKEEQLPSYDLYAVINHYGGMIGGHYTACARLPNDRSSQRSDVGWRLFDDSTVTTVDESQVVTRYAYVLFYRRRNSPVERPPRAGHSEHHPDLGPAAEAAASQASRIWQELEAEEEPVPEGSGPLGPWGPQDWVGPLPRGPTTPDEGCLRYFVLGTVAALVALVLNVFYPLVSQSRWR
In short: (§1)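 HEK293T lysate in Tris/CHAPS/IGEPAL buffer with protease inhibitors (495 µg per sample) was given fragment at 200 µM or vehicle for 3 h, in triplicate. It then received Biotin-Ahx-Ub-VS at 0.5 µM final for 1 h. Labelled DUBs were NeutrAvidin-enriched, digested with LysC and trypsin, and run by diaPASEF LC-MS/MS. Values are average log2 fragment/vehicle ratios by unpaired t-test on global-median-normalised Spectronaut quantities of proteins with ≥2 unique peptides.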

USP24 = USP24 (UniProt Q9UPU5)
USP24, sequence (Q9UPU5 whole entry): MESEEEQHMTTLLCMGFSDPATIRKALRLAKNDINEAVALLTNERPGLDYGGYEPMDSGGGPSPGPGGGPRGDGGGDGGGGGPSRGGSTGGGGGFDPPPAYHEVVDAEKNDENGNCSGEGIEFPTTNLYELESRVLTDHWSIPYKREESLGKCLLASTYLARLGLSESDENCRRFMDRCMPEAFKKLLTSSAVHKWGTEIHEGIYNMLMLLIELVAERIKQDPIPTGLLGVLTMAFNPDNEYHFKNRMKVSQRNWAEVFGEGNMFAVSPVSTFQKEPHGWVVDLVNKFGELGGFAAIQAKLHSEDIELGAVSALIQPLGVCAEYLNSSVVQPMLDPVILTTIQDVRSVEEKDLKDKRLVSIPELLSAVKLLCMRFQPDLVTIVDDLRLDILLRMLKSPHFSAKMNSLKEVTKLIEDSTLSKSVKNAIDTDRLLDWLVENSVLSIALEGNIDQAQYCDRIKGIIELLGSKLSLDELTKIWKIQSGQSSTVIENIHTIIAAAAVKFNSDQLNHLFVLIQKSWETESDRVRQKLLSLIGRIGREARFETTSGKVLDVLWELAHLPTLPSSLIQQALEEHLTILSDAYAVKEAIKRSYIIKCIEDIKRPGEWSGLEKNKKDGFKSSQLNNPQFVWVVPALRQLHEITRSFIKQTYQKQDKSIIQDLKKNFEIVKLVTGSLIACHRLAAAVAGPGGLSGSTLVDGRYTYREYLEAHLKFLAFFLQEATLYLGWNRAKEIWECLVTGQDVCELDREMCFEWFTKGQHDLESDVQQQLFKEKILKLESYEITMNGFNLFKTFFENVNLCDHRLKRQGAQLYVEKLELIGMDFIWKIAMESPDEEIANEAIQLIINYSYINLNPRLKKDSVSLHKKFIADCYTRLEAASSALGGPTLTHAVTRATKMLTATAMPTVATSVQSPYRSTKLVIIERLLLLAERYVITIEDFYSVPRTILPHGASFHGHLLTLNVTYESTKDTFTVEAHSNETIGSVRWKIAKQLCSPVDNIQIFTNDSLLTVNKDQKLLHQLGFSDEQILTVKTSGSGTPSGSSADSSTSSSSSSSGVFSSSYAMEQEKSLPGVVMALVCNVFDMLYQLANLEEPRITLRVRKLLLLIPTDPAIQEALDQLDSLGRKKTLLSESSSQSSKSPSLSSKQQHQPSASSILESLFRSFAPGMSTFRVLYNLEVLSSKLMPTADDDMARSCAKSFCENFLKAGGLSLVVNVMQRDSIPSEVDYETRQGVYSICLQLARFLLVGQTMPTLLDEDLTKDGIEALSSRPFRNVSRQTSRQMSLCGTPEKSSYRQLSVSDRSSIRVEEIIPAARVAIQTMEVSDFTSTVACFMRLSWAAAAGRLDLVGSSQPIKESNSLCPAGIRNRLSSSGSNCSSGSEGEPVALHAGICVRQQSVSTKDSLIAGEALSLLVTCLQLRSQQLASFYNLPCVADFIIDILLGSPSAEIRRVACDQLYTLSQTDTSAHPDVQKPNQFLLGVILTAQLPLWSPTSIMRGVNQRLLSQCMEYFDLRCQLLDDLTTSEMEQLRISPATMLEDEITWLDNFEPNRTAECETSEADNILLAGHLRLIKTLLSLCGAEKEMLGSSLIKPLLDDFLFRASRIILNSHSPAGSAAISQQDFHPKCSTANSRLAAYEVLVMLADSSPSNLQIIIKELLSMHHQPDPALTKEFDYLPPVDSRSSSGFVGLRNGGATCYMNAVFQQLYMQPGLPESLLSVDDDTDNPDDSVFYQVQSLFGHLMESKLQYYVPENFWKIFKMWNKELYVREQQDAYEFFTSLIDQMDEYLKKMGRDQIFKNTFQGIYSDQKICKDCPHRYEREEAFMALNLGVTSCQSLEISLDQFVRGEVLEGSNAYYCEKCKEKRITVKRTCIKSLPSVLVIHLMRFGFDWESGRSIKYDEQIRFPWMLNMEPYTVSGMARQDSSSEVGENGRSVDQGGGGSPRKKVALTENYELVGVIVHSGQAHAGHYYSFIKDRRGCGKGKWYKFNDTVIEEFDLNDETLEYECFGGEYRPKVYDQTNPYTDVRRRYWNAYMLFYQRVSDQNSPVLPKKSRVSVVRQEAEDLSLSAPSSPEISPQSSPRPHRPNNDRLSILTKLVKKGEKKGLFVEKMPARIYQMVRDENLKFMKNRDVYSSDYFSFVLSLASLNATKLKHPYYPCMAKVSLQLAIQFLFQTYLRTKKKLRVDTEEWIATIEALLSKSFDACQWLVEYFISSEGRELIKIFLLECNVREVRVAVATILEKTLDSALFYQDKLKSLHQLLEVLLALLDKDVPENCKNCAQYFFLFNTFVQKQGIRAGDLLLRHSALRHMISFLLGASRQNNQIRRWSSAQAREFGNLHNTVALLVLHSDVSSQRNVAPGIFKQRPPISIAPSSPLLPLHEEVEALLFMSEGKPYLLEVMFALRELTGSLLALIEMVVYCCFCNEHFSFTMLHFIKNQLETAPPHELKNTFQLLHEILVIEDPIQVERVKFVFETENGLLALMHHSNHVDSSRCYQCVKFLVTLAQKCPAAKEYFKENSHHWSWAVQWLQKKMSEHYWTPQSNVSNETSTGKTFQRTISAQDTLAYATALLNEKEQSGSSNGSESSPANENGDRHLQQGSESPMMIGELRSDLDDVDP
In short: as §1

USP25 = target: T2, USP25 (UniProt Q9UHP3)
T2 sequence (whole entry): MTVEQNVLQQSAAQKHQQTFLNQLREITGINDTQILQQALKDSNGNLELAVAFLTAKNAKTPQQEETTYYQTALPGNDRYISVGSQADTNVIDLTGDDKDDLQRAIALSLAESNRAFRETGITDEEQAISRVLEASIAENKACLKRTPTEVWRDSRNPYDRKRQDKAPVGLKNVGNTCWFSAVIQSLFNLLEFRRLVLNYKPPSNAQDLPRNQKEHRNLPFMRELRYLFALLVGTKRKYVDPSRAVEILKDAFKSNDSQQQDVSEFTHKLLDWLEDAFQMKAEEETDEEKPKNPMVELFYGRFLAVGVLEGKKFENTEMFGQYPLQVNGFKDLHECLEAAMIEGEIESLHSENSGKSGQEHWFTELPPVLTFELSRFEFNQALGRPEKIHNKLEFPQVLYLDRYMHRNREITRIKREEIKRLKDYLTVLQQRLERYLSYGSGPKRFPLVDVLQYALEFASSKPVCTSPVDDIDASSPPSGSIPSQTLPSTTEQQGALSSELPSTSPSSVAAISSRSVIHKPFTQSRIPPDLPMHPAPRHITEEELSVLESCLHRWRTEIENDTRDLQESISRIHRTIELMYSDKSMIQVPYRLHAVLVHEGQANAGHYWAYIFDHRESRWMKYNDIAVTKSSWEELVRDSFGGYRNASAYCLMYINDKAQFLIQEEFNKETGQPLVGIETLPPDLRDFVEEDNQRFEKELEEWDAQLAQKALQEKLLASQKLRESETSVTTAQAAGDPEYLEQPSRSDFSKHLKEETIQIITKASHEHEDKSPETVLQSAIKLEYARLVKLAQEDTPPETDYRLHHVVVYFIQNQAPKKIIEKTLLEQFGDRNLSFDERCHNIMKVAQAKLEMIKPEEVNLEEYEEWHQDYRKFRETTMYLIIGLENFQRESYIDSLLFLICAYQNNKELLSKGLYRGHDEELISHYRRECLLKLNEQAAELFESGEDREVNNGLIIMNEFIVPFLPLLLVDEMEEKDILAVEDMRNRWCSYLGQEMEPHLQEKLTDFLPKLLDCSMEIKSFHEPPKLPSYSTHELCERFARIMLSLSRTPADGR
In short: as §1

USP28 = target: T3, USP28 (UniProt Q96RU2)
T3 sequence (whole entry): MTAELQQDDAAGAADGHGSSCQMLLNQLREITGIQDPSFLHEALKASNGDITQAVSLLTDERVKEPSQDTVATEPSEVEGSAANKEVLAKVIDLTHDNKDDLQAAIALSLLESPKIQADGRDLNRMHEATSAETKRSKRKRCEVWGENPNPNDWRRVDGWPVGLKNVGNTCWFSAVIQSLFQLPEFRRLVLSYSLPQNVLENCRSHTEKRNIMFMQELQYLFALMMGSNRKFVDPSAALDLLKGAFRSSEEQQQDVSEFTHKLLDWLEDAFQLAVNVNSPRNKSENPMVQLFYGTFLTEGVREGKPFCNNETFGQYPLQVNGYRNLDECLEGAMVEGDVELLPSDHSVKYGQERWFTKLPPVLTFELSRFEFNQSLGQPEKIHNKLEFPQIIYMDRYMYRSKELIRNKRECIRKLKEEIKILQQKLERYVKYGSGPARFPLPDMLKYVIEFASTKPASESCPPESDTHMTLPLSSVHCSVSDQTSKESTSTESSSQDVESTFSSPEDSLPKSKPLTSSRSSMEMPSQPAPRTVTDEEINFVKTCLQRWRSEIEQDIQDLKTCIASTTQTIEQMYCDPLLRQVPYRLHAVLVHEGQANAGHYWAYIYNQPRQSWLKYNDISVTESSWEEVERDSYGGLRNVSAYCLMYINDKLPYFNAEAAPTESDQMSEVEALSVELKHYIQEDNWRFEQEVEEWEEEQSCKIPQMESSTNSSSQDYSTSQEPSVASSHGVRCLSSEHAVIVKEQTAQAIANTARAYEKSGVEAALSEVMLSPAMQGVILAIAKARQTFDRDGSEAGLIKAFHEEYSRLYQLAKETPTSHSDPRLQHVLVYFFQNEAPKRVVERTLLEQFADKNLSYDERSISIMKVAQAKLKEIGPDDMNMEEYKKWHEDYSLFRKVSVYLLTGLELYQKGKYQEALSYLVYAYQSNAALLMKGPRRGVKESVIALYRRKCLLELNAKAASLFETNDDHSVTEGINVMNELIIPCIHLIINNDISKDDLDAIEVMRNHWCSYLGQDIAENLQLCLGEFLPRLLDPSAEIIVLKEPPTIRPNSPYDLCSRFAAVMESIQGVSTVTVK
In short: as §1

Measured: log2 ratio of Biotin-Ahx-Ub-VS probe labelling

C/C(=C\CNC(=O)CCl)c1cnn(C)c1.Cl
inactive: USP19 -0.404 | USP24 -0.203 | USP25 -0.578 | USP28 -0.395
